The values below come from PubChem BioAssay (NCI).

Some test systems named below: RPMI-8226 leukemia; OVCAR-5 ovarian; OVCAR-4 ovarian; SK-OV-3 ovarian; IGROV1 ovarian; OVCAR-3 ovarian; HS 578T breast; NCI/ADR-RES ovarian; T-47D breast; BT-549 breast; MDA-MB-435 melanoma; SW-620 colon; HCT-116 colon; HCC-2998 colon; KM12 colon; MCF7 breast.
Assay in all cases: NCI-60 one-dose screen, 48 h (100 = growth as untreated, 0 = no growth, -100 = all killed)
Common to all, as to settings: 10 µM unless noted

Compounds without any hit were thinned out: in the full panel of roughly 83,000, 20% have a hit.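 Method: cells in 96-well plates; compound added at one concentration; 48 h incubation; percent growth measured; values under 10 scored active.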 Unmarked numbers belong to inactive results. Activity calls are given as the source filed them.

For the molecule `COC(=O)[C@]12CC[C@@H](C)[C@H](C)[C@@H]1C1=CC[C@@H]3[C@@]4(C)C=C(O)C(=O)[C@@]5(C)COC(=C54)C[C@@]3(C)[C@]1(C)CC2`, the growth in the test with RPMI-8226 leukemia is -56.5% (active); in the test on OVCAR-5 ovarian it was -26.9% (active); in the test with OVCAR-4 ovarian it was -39.1% (active); in the test on SK-OV-3 ovarian, -20.8% (active); with IGROV1 ovarian, -23.5% (active); in the test with OVCAR-3 ovarian it was -92% (active). Also, the growth in the test with HS 578T breast is -18.8% (active); with NCI/ADR-RES ovarian it was -42.8% (active); in the test with T-47D breast, -25.8% (active); with BT-549 breast, -66.6% (active); with MDA-MB-435 melanoma, -60.9% (active); in the test on SW-620 colon, -65.6% (active). The growth with HCT-116 colon was -86.4% (active); in the test on HCC-2998 colon, -83.3% (active); with KM12 colon it was -74.2% (active).
As for `O=C(C(Br)Br)C(Br)C(Br)c1ccccc1` (centres undefined), the growth with RPMI-8226 leukemia was 78.1%; with OVCAR-5 ovarian it was 108%; in the test on OVCAR-4 ovarian, 43.1%; in the test with SK-OV-3 ovarian, 116%; with IGROV1 ovarian it was 84.3%; in the test on OVCAR-3 ovarian, 1.96% (active). The growth was 104% in the test on HS 578T breast; 94.5% with NCI/ADR-RES ovarian; 49.7% in the test with T-47D breast; 95.8% with BT-549 breast; 82.3% in the test with MDA-MB-435 melanoma; -46.9% (active) in the test on SW-620 colon. Further, the growth with MCF7 breast was 69.7%; in the test with HCT-116 colon, 24.7%; with HCC-2998 colon, 112%; in the test with KM12 colon, 102%.
As to `COc1ccc2[nH]cc(/C=C3/C(=O)Nc4ccc(F)cc43)c2c1`, the growth with RPMI-8226 leukemia is 62.4%; in the test with OVCAR-5 ovarian, 88.5%; in the test on OVCAR-4 ovarian, 75.6%; in the test with SK-OV-3 ovarian, 104%; in the test on IGROV1 ovarian, 98.2%; in the test on OVCAR-3 ovarian, 108%. Moreover, the growth is 72.6% in the test on HS 578T breast; 84.9% in the test on NCI/ADR-RES ovarian; 92.2% with T-47D breast; 134% with BT-549 breast; 93.8% with MDA-MB-435 melanoma; 101% in the test on SW-620 colon. Further, the growth in the test with MCF7 breast is 56.3%; with HCT-116 colon it was 86%; in the test on HCC-2998 colon, 93%; in the test with KM12 colon it was 27%.
With `O=C(c1ccccc1)c1ccco1`, the growth with RPMI-8226 leukemia was 101%; in the test with OVCAR-5 ovarian, 114%; in the test on OVCAR-4 ovarian it was 99.4%; in the test on SK-OV-3 ovarian, 104%; with IGROV1 ovarian, 99.5%; in the test on OVCAR-3 ovarian, 108%. The growth in the test on HS 578T breast is 118%; with NCI/ADR-RES ovarian, 95.7%; with T-47D breast, 97%; in the test on BT-549 breast it was 97.8%; in the test on SW-620 colon it was 110%; in the test with MCF7 breast, 93.2%. In addition, the values for the growth in the test with HCT-116 colon and in the test on KM12 colon were 102% and 107%, respectively.
`CC1CC(C)/C(=N/NC(N)=O)C(C(O)CC2CCC(=O)NC2=O)C1` (centres undefined): the growth in the test on RPMI-8226 leukemia is 50.4%; in the test with OVCAR-5 ovarian, 52.1%; with OVCAR-4 ovarian it was 57.7%; in the test on SK-OV-3 ovarian, 49.2%; in the test with IGROV1 ovarian, 30.1%; with OVCAR-3 ovarian, 53.6%. Further, the growth in the test with HS 578T breast was 10%; in the test on NCI/ADR-RES ovarian, 42.6%; in the test with T-47D breast, 42.5%; in the test with BT-549 breast, 53.1%; in the test with MDA-MB-435 melanoma, 34.3%; in the test on SW-620 colon, 34.3%. Also, the growth in the test on MCF7 breast is 36.7%; in the test on HCT-116 colon it was 24%; in the test with HCC-2998 colon, 58.8%; in the test with KM12 colon, 32.3%.
As to `C[n+]1c2ccccc2c(Nc2ccc(N3CCCCC3)cc2)c2[nH]c3ccccc3c21`, the growth was -72.4% (active) with RPMI-8226 leukemia; -86.2% (active) in the test on OVCAR-5 ovarian; -35.3% (active) in the test with OVCAR-4 ovarian; -75.8% (active) in the test with SK-OV-3 ovarian; -97% (active) in the test with IGROV1 ovarian; -95.7% (active) in the test with OVCAR-3 ovarian. The growth with HS 578T breast was -69.5% (active); in the test with NCI/ADR-RES ovarian, -61.8% (active); in the test with T-47D breast, -55.7% (active); in the test with MDA-MB-435 melanoma, -96.4% (active); in the test on SW-620 colon, -90.8% (active); with MCF7 breast, -74.6% (active). In addition, the growth in the test with HCT-116 colon was -98.7% (active); in the test on HCC-2998 colon, -96.1% (active); in the test with KM12 colon, -96.5% (active).
`CN(C)c1cccc2c(S(=O)(=O)N[C@H]3CC[C@H]4[C@@H]5CCc6cc(O)ccc6[C@H]5CC[C@]34C)cccc12`: the growth in the test with RPMI-8226 leukemia is 7.82% (active); with OVCAR-5 ovarian, 78.1%; with OVCAR-4 ovarian it was 50.6%; in the test on SK-OV-3 ovarian, 33.3%; with IGROV1 ovarian, 33.1%; in the test on OVCAR-3 ovarian it was 19.7%. In addition, the growth is 56.5% in the test with HS 578T breast; 12.3% with NCI/ADR-RES ovarian; 21.5% in the test with T-47D breast; 35.9% in the test with BT-549 breast; -46.4% (active) with MDA-MB-435 melanoma; 24.8% in the test with SW-620 colon. The growth in the test on MCF7 breast is 12.9%; in the test on HCT-116 colon, 13.1%; in the test with HCC-2998 colon, 60.6%; in the test on KM12 colon, 18.5%.
As to `COc1ccc(/C=N/NC(=O)c2ccc(S(C)(=O)=O)cc2)cc1OC`, the growth is 97.1% with RPMI-8226 leukemia; 111% in the test with OVCAR-5 ovarian; 96.2% in the test on OVCAR-4 ovarian; 102% with SK-OV-3 ovarian; 109% in the test with IGROV1 ovarian; 108% in the test on OVCAR-3 ovarian. Also, the growth in the test with HS 578T breast is 102%; in the test with NCI/ADR-RES ovarian, 108%; in the test on T-47D breast, 96.6%; in the test on MDA-MB-435 melanoma it was 109%; in the test with SW-620 colon it was 99.8%; with MCF7 breast, 92.4%. For the same molecule, the growth is 89% with HCT-116 colon, 98.5% in the test with HCC-2998 colon and 95.8% in the test with KM12 colon.
For `O=C(Cc1ccccn1)C(F)(F)C(F)(F)C(F)(F)F`, the growth was 100% with RPMI-8226 leukemia; 113% with OVCAR-5 ovarian; 109% in the test with OVCAR-4 ovarian; 109% with SK-OV-3 ovarian; 123% in the test on IGROV1 ovarian; 112% in the test with OVCAR-3 ovarian. The growth is 102% in the test on HS 578T breast; 104% in the test with NCI/ADR-RES ovarian; 102% in the test with T-47D breast; 127% with BT-549 breast; 113% in the test with MDA-MB-435 melanoma; 109% with SW-620 colon. The growth was 97.3% in the test on MCF7 breast, 104% in the test with HCT-116 colon, 100% in the test with HCC-2998 colon and 135% in the test with KM12 colon.
